# Records with an inconclusive call do not appear. The source made the active and inactive calls. How the source made its calls, unless noted: active means hit-call score of the fitted dose curve at least 0.9, where 1 is the maximum; inactive means score below 0.9.
# Columns and labels:
# [1] = molecular target: Oxysterols receptor LXR-alpha (Homo sapiens) (UniProt Q13133); assay: ATG_LXRa_TRANS: Attagene TRANS-FACTORIAL HepG2 Assay for human Liver X Receptor alpha (LXRa) (AID 2282980; active means hit-call score of the fitted dose curve at least 0.9, where 1 is the maximum); conditions: HepG2 Attagene TRANS reporter, LXRa transactivation
# Sequence of Oxysterols receptor LXR-alpha (Homo sapiens) (Q13133 whole entry, looked up, the tested form may be a part): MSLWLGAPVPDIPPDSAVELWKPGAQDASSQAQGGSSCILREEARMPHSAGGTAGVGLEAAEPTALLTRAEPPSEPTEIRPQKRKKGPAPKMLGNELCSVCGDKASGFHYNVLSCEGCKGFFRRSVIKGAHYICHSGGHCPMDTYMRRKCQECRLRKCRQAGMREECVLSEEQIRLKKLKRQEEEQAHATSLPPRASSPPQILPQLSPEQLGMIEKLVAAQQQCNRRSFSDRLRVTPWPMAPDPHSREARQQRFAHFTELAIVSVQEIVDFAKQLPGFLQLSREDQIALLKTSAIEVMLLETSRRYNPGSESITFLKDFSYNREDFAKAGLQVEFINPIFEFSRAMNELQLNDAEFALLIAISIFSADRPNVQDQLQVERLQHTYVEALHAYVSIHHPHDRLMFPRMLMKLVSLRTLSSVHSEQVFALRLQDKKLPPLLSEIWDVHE
# Method in brief: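 Chemical-induced reporter mRNA measured by RT-PCR with fluorescent labelling and capillary electrophoresis after 24 h dosing of transiently transfected HepG2 cells expressing exogenous NR-Gal4 chimeras; increases scored against DMSO baseline.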
# [2] = molecular target: Nuclear receptor subfamily 4 group A member 2 (Homo sapiens) (UniProt P43354); assay: ATG_NURR1_TRANS: Attagene TRANS-FACTORIAL HepG2 Assay for human Nuclear Receptor Related Protein 1 (NURR1) (AID 2282985; active means hit-call score of the fitted dose curve at least 0.9, where 1 is the maximum); conditions: HepG2 Attagene TRANS reporter, mRNA readout
# Sequence of Nuclear receptor subfamily 4 group A member 2 (Homo sapiens) (P43354 whole entry, looked up): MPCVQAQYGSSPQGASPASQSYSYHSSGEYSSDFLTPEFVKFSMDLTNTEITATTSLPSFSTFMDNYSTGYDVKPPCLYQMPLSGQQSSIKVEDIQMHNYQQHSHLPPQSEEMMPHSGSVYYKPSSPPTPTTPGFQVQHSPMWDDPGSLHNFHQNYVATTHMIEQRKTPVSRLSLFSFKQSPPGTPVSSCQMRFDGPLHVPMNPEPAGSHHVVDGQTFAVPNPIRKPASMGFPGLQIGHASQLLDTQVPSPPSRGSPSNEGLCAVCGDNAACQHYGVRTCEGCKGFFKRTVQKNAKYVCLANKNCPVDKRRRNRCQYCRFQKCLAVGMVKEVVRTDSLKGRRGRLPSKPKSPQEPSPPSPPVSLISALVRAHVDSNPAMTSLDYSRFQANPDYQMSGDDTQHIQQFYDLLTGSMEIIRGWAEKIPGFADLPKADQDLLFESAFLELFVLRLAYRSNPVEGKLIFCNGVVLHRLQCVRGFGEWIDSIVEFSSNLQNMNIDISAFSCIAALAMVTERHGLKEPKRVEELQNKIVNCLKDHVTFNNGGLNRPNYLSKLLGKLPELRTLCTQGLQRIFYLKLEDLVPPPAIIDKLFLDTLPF
# Method in brief: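 Endpoint: reporter mRNA increase relative to DMSO. HepG2 cells transfected with reporter units, treated 24 h; RNA processed by RT-PCR, labelling, HpaI digestion and capillary electrophoresis.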
# [3] = molecular target: Transcriptional activator Myb (Homo sapiens) (UniProt P10242); assay: ATG_Myb_CIS: Attagene CIS-FACTORIAL HepG2 Assay for human Myeloblastosis (Myb) Proto-Oncogene Transcription Factor (AID 2282986); conditions: HepG2 Attagene CIS-FACTORIAL Myb reporter transcription; actives raise or lower the signal
# Sequence of Transcriptional activator Myb (Homo sapiens) (P10242 whole entry, looked up): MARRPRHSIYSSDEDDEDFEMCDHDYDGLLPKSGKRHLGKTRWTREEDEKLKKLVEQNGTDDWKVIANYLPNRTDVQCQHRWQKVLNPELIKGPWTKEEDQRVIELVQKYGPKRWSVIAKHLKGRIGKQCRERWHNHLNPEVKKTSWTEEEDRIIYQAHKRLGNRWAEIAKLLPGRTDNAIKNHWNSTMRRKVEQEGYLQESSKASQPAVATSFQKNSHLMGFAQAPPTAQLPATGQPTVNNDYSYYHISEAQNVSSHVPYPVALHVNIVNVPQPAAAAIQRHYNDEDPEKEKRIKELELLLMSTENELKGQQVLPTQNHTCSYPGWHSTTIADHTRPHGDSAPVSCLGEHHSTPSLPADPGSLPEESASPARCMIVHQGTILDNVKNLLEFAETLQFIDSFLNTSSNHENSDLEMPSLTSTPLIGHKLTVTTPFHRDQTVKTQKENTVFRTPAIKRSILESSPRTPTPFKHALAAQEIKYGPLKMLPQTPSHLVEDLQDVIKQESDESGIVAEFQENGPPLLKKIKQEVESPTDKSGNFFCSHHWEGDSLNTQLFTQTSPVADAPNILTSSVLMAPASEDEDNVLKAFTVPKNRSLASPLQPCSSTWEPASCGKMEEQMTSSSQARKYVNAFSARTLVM
# Method in brief: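 Reporter mRNA is quantified by RT-PCR and capillary electrophoresis 24 h after dosing HepG2 cells transfected with cis-regulated reporter units, which track endogenous transcription factor activity. Gain and loss of signal are fitted versus DMSO baseline.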
# [4] = molecular target: Nuclear respiratory factor 1 (Homo sapiens) (UniProt Q16656); assay: ATG_NRF1_CIS: Attagene CIS-FACTORIAL HepG2 Assay for human Nuclear Respiratory Factor 1 (NRF1) Orphan Gene (AID 2282987); conditions: HepG2 NRF1 cis-element reporter, Attagene multiplex; actives raise or lower the signal
# Sequence of Nuclear respiratory factor 1 (Homo sapiens) (Q16656 whole entry, looked up): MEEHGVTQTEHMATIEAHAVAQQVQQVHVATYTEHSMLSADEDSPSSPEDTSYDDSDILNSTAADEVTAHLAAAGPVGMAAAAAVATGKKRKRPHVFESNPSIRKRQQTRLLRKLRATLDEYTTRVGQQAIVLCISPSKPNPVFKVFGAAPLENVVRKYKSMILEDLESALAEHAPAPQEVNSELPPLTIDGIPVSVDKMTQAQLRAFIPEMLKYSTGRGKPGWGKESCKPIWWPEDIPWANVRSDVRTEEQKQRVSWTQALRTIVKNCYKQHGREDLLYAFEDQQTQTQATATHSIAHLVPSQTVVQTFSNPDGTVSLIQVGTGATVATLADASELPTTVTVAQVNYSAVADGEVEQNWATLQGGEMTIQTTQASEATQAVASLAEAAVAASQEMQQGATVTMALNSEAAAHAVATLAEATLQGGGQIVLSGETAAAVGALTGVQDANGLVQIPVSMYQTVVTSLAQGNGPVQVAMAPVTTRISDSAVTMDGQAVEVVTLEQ
# Method in brief: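 Endogenous NRF1-driven reporter transcription in transfected HepG2 cells after 24 h treatment. Readout: RT-PCR products, 6-FAM labelled and resolved by capillary electrophoresis; changes fitted both directions relative to DMSO.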
# [5] = ATG_NFI_CIS: Attagene CIS-FACTORIAL HepG2 Assay for human Nuclear Factor I (NFI) (AID 2282989); conditions: HepG2 cis-regulatory reporter, NFI response element transcription; actives raise or lower the signal
# Method in brief: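 Transient MRTU transfection of HepG2 → 24 h chemical dosing → total RNA, oligo(dT) RT → PCR, 6-FAM primer extension, HpaI cut → capillary electrophoresis. Endpoint fitted bidirectionally relative to DMSO.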
# [6] = molecular target: Myc proto-oncogene protein (Homo sapiens) (UniProt P01106); assay: ATG_Myc_CIS: Attagene CIS-FACTORIAL HepG2 Assay for human Myelocytomatosis (Myc) Proto-Oncogene Transcription Factor (AID 2282990); conditions: HepG2, Attagene cis-reporter transcription factor activity; actives raise or lower the signal
# Sequence of Myc proto-oncogene protein (Homo sapiens) (P01106 whole entry, looked up, the tested form may be a part): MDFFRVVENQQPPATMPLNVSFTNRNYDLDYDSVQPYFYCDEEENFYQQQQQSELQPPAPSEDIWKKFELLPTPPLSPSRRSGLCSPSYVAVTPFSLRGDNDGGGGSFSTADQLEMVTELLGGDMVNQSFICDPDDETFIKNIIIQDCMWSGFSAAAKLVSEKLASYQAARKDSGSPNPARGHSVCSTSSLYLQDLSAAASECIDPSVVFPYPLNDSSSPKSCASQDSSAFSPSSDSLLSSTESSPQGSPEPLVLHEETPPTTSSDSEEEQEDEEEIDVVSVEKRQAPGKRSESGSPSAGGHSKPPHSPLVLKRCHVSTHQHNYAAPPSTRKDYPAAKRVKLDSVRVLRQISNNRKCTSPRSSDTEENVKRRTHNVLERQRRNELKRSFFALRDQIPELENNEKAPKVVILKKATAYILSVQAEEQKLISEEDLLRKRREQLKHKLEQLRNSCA
# Method in brief: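 Fluorescence intensity of reporter-specific cDNA fragments, separated by capillary electrophoresis, gives the signal. Transfected HepG2 cells carrying cis-promoter reporter constructs are incubated with compound for 24 h; DMSO serves as baseline.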
# [7] = ATG_NF_kB_CIS: Attagene CIS-FACTORIAL HepG2 Assay for human Nuclear Factor Kappa B (NF-kB) (AID 2282991); conditions: HepG2 Attagene cis-factorial NF-kB reporter mRNA; actives raise or lower the signal
# Method in brief: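 Readout is reporter transcript level, gain or loss versus DMSO, measured 24 h post-dose via RT-PCR, fluorescent labelling and capillary electrophoresis. Human HepG2 liver cells carried transiently transfected CIS reporter constructs reflecting endogenous factors.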
# [8] = ATG_NRF2_ARE_CIS: Attagene CIS-FACTORIAL HepG2 Assay for human Nuclear Factor Erythroid 2 Related Factor 2 (NFR2) response to Antioxidant Response Elements (ARE) (AID 2282992); conditions: HepG2 Attagene ARE/NRF2 reporter, transcription factor activity; actives raise or lower the signal
# Method in brief: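 Endogenous transcription factor activity read out as reporter transcript levels (RT-PCR plus capillary electrophoresis, fluorescence) in transiently transfected HepG2 cells. Measured at 24 h after dosing; gain or loss of signal fitted versus DMSO.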
# [9] = ATG_Oct_MLP_CIS: Attagene CIS-FACTORIAL HepG2 Assay for human Octamer-Binding Transcription Factor (Oct) (AID 2282993); conditions: HepG2 Attagene cis-factorial Oct reporter, mRNA; actives raise or lower the signal
# Method in brief: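 Transient MRTU transfection of HepG2 → 24 h compound treatment → RNA isolation, reverse transcription, PCR → 6-FAM primer extension, HpaI digest → capillary electrophoresis. Activity fitted both directions against DMSO.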
# [10] = molecular target: Cellular tumor antigen p53 (Homo sapiens) (UniProt P04637); assay: ATG_p53_CIS: Attagene CIS-FACTORIAL HepG2 Assay for human p53 Transcription Factor (AID 2282994); conditions: HepG2 p53 cis-element reporter, Attagene mRNA; actives raise or lower the signal
# Sequence of Cellular tumor antigen p53 (Homo sapiens) (P04637 whole entry, looked up): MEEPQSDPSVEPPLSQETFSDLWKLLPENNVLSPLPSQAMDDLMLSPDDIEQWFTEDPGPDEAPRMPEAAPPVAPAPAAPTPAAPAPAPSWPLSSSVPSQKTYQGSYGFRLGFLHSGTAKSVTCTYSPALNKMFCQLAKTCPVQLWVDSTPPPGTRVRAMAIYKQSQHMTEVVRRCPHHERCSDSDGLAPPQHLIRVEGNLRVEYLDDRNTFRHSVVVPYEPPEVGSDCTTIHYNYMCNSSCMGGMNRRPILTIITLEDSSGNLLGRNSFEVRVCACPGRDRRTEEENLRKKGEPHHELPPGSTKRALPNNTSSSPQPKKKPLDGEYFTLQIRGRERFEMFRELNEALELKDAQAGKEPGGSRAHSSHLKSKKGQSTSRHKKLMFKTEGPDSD
# Method in brief: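 Endogenous p53 activity read in transiently transfected HepG2 from a cis-element-driven reporter transcript after 24 h exposure. RNA reverse-transcribed, PCR-amplified, fluorescently labelled and sized by capillary electrophoresis; gain or loss fitted against DMSO baseline.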
# [11] = BSK_3C_TissueFactor: BioMAP Diversity Plus: 3C Assay for Tissue Factor Biomarker Activity (AID 2282997); conditions: BioMAP 3C HUVEC, tissue factor biomarker readout; actives raise or lower the signal
# Method in brief: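 Tissue factor on primary human umbilical vein endothelium was read by ELISA 24 h after dosing, gain or loss relative to DMSO. Cytotoxicity ran alongside via SRB (0.1%, TCA-fixed, 560 nm).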
# [12] = BSK_3C_uPAR: BioMAP Diversity Plus: 3C Assay for Urokinase-type plasminogen activator receptor (uPAR) Biomarker Activity (AID 2282998); conditions: BioMAP 3C HUVEC, uPAR biomarker ELISA; actives raise or lower the signal
# Method in brief: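 ELISA readout of uPAR on human vascular endothelium (umbilical vein primary cells), taken 24 h after chemical dosing. Increases and decreases are both fitted relative to DMSO vehicle.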
# [13] = BSK_3C_VCAM1: BioMAP Diversity Plus: 3C Assay for Vascular cell adhesion molecule 1 (VCAM1) Biomarker Activity (AID 2282999); conditions: BioMAP 3C HUVEC, VCAM1 ELISA, cytokine-stimulated; actives raise or lower the signal
# Method in brief: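 HUVEC primary cells, 24 h compound exposure; VCAM-1 by ELISA; gain/loss of signal fitted bidirectionally vs DMSO baseline.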
# [14] = BSK_4H_Eotaxin3: BioMAP Diversity Plus: 4H Assay for Eotaxin 3 Biomarker Activity (AID 2283000); conditions: primary human endothelial cells (HUVEC); actives raise or lower the signal;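 further: CCL26 protein level quantified by ELISA in parallel with SRB cytotoxicity check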
# Method in brief: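 Human umbilical vein endothelial cells (BSK_4H system) dosed with test chemical; Eotaxin-3 (CCL26) measured by ELISA 24 h after dosing. Bidirectional curve fitting relative to DMSO negative control as baseline.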
# [15] = molecular target: human Peroxisome Proliferator-activated Receptor delta (PPARd), PPARD (gene 5467) (UniProt Q03181); assay: ATG_PPARd_TRANS: Attagene TRANS-FACTORIAL HepG2 Assay for human Peroxisome Proliferator-activated Receptor delta (PPARd) (AID 2283002; active means hit-call score of the fitted dose curve at least 0.9, where 1 is the maximum)
# Sequence of human Peroxisome Proliferator-activated Receptor delta (PPARd), PPARD (gene 5467) (Q03181 whole entry, looked up, the tested form may be a part): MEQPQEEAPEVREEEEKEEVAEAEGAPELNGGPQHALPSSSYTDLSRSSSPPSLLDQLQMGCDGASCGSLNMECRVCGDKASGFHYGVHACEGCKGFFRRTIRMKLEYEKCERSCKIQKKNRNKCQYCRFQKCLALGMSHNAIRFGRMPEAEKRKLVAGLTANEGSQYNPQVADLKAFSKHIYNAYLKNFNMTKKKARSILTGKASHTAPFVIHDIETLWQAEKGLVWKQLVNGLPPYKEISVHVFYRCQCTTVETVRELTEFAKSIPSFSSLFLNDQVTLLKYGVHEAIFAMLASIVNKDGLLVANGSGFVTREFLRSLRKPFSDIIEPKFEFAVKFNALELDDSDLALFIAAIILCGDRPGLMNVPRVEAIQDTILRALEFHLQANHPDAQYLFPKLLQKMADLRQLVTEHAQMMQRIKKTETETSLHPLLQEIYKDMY
# Method in brief: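 Fluorescence from capillary electrophoresis of labelled RT-PCR reporter fragments gives the signal; DMSO sets baseline. Cells: HepG2 transiently carrying GAL4-UAS reporter units plus chimeric nuclear receptor-Gal4 proteins, exposed to chemicals for 24 h.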
# [16] = molecular target: Oxysterols receptor LXR-beta (Homo sapiens) (UniProt P55055); assay: ATG_LXRb_TRANS: Attagene TRANS-FACTORIAL HepG2 Assay for human Liver X Receptor beta (LXRb) (AID 2282981; active means hit-call score of the fitted dose curve at least 0.9, where 1 is the maximum); conditions: HepG2 Attagene TRANS GAL4-LXRb reporter, mRNA
# Sequence of Oxysterols receptor LXR-beta (Homo sapiens) (P55055 whole entry, looked up, the tested form may be a part): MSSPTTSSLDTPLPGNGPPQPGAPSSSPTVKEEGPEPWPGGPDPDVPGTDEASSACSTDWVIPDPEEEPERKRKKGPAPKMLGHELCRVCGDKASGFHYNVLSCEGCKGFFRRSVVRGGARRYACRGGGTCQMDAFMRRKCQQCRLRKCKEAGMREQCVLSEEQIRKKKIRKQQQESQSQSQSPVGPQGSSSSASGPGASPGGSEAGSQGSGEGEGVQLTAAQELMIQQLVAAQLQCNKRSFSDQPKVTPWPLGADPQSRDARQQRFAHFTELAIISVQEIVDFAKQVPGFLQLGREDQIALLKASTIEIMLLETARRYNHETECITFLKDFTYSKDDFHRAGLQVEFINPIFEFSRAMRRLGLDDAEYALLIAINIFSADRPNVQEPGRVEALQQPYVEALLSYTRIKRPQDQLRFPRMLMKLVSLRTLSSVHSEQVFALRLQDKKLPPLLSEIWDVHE
# Method in brief: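 Multiplexed reporter assay, HepG2, 24 h dosing. Fluorescence of labelled RT-PCR products after capillary electrophoresis gives transcript level; positive fitting direction relative to DMSO.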
# [17] = ATG_M_06_TRANS: Attagene TRANS-FACTORIAL HepG2 Assay for M06 Transcription Factor (Internal Marker) (AID 2282983; active means hit-call score of the fitted dose curve at least 0.9, where 1 is the maximum); conditions: HepG2 Attagene TRANS M06 internal marker reporter
# Method in brief: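 Background-control reporter readout: after 24 h chemical exposure of transiently transfected HepG2 (GAL4-UAS reporter units), mRNA quantified by RT-PCR with fluorescent labeling and capillary electrophoresis. Gain-of-signal fitting against DMSO baseline.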
# [18] = ATG_M_32_TRANS: Attagene TRANS-FACTORIAL HepG2 Assay for M32 Transcription Factor (Internal Marker) (AID 2282984; active means hit-call score of the fitted dose curve at least 0.9, where 1 is the maximum;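 further: transcript level of a background control reporter unit measured by RT-PCR and capillary electrophoresis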); conditions: HepG2 Attagene TRANS M32 internal marker reporter
# Method in brief: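 Internal-marker readout from a multiplexed transcription reporter panel. HepG2 cells were transfected with GAL4-UAS reporter units, treated 24 hours, and reporter transcript levels determined by fluorescence after RT-PCR and capillary separation.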
# [19] = molecular target: human Peroxisome Proliferator-activated Receptor alpha (PPARa), PPARA (gene 5465) (UniProt Q07869); assay: ATG_PPARa_TRANS: Attagene TRANS-FACTORIAL HepG2 Assay for human Peroxisome Proliferator-activated Receptor alpha (PPARa) (AID 2283001; active means hit-call score of the fitted dose curve at least 0.9, where 1 is the maximum;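 on AC50: potency for gain of reporter signal over DMSO so agonist or activator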)
# Sequence of human Peroxisome Proliferator-activated Receptor alpha (PPARa), PPARA (gene 5465) (Q07869 whole entry, looked up): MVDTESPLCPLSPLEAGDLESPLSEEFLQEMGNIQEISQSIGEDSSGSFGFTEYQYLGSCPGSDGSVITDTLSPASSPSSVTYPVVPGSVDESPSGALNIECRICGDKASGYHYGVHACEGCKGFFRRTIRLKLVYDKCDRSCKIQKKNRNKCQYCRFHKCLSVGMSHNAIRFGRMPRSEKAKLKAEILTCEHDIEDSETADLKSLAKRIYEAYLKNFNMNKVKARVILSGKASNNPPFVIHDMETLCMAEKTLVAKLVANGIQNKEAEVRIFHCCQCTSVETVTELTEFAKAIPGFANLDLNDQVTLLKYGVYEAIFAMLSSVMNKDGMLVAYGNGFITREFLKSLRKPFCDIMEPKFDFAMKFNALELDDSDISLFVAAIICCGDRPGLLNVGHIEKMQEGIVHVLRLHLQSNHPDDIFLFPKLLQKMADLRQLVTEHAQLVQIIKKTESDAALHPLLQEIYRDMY
# Method in brief: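 HepG2, transient MRTU transfection, 24 h treatment. RT-PCR → FAM labelling → capillary electrophoresis. Fit vs DMSO, positive direction.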
# [20] = molecular target: Hepatocyte nuclear factor 4-alpha (Homo sapiens) (UniProt P41235); assay: ATG_HNF4a_TRANS: Attagene TRANS-FACTORIAL HepG2 Assay for human Hepatocyte Nuclear Factor 4 alpha (HNF4a) (AID 2282982; active means hit-call score of the fitted dose curve at least 0.9, where 1 is the maximum); conditions: HepG2 HNF4a transactivation reporter, mRNA readout
# Sequence of Hepatocyte nuclear factor 4-alpha (Homo sapiens) (P41235 whole entry, looked up, the tested form may be a part): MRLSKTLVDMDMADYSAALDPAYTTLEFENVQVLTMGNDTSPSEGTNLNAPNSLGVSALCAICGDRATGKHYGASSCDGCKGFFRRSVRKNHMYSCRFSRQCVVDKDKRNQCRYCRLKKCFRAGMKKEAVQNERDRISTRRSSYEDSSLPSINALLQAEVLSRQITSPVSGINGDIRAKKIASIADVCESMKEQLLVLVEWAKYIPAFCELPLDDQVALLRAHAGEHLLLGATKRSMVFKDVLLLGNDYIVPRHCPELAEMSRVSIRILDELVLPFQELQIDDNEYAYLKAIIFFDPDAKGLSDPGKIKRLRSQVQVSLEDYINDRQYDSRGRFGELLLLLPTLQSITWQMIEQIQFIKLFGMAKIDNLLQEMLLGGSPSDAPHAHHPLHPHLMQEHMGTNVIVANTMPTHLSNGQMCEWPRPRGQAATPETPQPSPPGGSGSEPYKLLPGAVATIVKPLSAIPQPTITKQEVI
# Method in brief: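 Endpoint reflects transcriptional activation of a GAL4-UAS reporter by an HNF4a-GAL4 chimera in transfected HepG2 cells, 24 h post-dosing. Fluorescence from RT-PCR products separated by capillary electrophoresis; DMSO baseline.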
smiles,measurement,setting,value
CC(O)CN(CCN(CC(C)O)CC(C)O)CC(C)O (stereo unspecified),outcome,[1],inactive
same,outcome,[2],inactive
same,outcome,[3],inactive
same,outcome,[4],inactive
same,outcome,[5],inactive
same,outcome,[6],inactive
same,outcome,[7],inactive
same,outcome,[8],inactive
same,outcome,[9],inactive
same,outcome,[10],inactive
same,outcome,[11],inactive
same,outcome,[12],inactive
same,outcome,[13],inactive
same,outcome,[14],inactive
same,outcome,[15],inactive
CC[C@H]1OC(=O)[C@H](C)[C@@H](O[C@H]2C[C@@](C)(OC)[C@@H](O)[C@H](C)O2)[C@H](C)[C@@H](O[C@@H]2O[C@H](C)C[C@H](N(C)C)[C@H]2O)[C@](C)(O)C[C@@H](C)C(=O)[C@H](C)[C@@H](O)[C@]1(C)O,outcome,[16],inactive
same,outcome,[17],inactive
same,outcome,[18],inactive
same,outcome,[3],inactive
same,outcome,[4],inactive
same,outcome,[5],inactive
same,outcome,[6],inactive
same,outcome,[7],inactive
same,outcome,[8],inactive
same,outcome,[9],inactive
same,outcome,[10],inactive
same,outcome,[11],inactive
same,outcome,[12],inactive
same,outcome,[13],inactive
same,outcome,[14],inactive
same,outcome,[19],inactive
CCOCCOCCOCCO,outcome,[16],inactive
same,outcome,[2],inactive
same,outcome,[3],inactive
same,outcome,[4],inactive
same,outcome,[5],inactive
same,outcome,[6],inactive
same,outcome,[7],inactive
same,outcome,[8],inactive
same,outcome,[9],inactive
same,outcome,[10],inactive
same,outcome,[11],inactive
same,outcome,[12],inactive
same,outcome,[13],inactive
same,outcome,[14],inactive
CC(C)=CCCC(C)CCO (stereo unspecified),outcome,[20],inactive
same,outcome,[17],inactive
same,outcome,[18],inactive
same,outcome,[3],inactive
same,outcome,[4],inactive
same,outcome,[5],inactive
same,outcome,[6],inactive
same,outcome,[7],inactive
same,AC50,[8],134 µM (active)
same,outcome,[9],inactive
same,outcome,[10],inactive
same,outcome,[11],inactive
same,outcome,[12],inactive
same,outcome,[13],inactive
same,outcome,[14],inactive
same,AC50,[19],65.5 µM (active)

# Source: PubChem BioAssay (EPA / NIEHS)
